An excerpt weighted towards active compounds, which were near 2.3% of everything screened.
CHO-K1 Ca ag = M1 agonist counterscreen hit in parental CHO-K1 cells | Fluo-8 calcium fluorescence; scaled to maximal ATP response, vehicle zero | activation, % at 3 µM | AID 602248 | hit rate 0.48% among 360,000; in the data active = activation above about 15%;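 note: untransfected CHO-K1 host cells lacking M1 receptor as counterscreen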
M1 PAM = potentiates human M1 receptor response to acetylcholine | P11229 | CHO-K1 hM1, Fluo-8 calcium fluorescence, ACh EC20; 0% = ACh EC20, 100% = maximal ACh | activation, % at 3 µM | hit rate 0.088% among 360,000 | AID 588819; in the data active = activation above about 19%, passing the limit was not always enough
Target sequence (P11229 whole entry, looked up): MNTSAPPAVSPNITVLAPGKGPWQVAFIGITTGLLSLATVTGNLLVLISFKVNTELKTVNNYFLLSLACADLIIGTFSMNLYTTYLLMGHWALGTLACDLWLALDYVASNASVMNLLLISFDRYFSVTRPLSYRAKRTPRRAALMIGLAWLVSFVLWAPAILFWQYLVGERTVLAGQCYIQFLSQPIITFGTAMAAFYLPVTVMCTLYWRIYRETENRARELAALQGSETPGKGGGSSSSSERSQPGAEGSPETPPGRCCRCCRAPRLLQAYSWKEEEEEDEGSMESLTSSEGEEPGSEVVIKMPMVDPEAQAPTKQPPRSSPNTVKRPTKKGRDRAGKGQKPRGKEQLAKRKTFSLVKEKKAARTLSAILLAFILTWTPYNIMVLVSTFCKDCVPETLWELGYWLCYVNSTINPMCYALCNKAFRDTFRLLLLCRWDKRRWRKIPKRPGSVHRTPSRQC
CHO-K1 Ca antag = nonselective inhibitor or artifact in parental CHO-K1 cells | ATP-induced calcium, Fluo-8 fluorescence | inhibition, % at 3 µM | hit rate 0.6% among 360,000;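 active = inhibition above a per-plate cutoff, the plate's mean sample inhibition plus 3 SD, cut at about 24% in these data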;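 note: 0% = DMSO plus EC80 ATP and 100% = DMSO alone without ATP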
M1 antag = antagonists of human M1 muscarinic receptor; P11229; CHO-K1 hM1, Fluo-8 calcium fluorescence, ACh EC80 antagonist; inhibition, % at 3 µM; hit rate 1.3% among 360,000; AID 588852;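 active = percent inhibition above its own plate's cutoff, namely the mean of that plate's compound wells plus 3 SD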;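 note: peak over basal fluorescence ratio during 140 s after agonist addition; 0% = ACh EC80 plus DMSO and 100% = DMSO alone without agonist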
CHRM1 agonist = human M1 muscarinic receptor agonism | P11229 | CHO-K1 hM1, Fluo-8 calcium fluorescence, agonist mode; 0% DMSO, 100% acetylcholine EC100 | activation, % at 3 µM | hit rate 0.33% among 360,000;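 active = activation above the run's mean compound activation plus 3 SD, cut at about 16% in these data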;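 note: peak over basal fluorescence ratio within a 140 s kinetic read after compound addition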
CHO-K1 Ca PAM = nonselective activator or artifact in parental CHO-K1 calcium assay; hit rate 0.02% among 360,000; AID 602247; activation, % at 3 µM; ATP EC20, Fluo-8 calcium fluorescence; 0% at ATP EC20, 100% at ATP max;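 active = activation above the run cutoff, the mean activation of all test compounds plus 3 SD, cut at about 40% in these data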;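 note: peak over basal fluorescence ratio in a 140 s read after ATP addition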
* marks the source's active call; other numbers are inactive results; / = no result shown.

SMILES	CHO-K1 Ca ag	M1 PAM	CHO-K1 Ca antag	M1 antag	CHRM1 agonist	CHO-K1 Ca PAM
CN(C)CCCN(Cc1ccccc1)C(=S)Nc1ccc(OC(F)F)cc1	1	-26	-3	55*	-8	8
CCOC(=O)N1CCC(N2CCCC(C(=O)c3cccc(OC)c3)C2)CC1 (stereo not drawn)	1	-21	-5	54*	-7	0
COc1ccc2cc(C3=CCCCC3)ncc2c1	0	4	-22	-9	-2	6
CC1CCCN(CC(=O)Nc2ccc(S(=O)(=O)N3CCCC3)cc2)C1 (stereo not drawn)	0	-34	3	67*	-12	-12
O=C(Nc1ccc(OCCO)cc1)c1csc([C@@H]2O[C@H](CO)[C@H](O)[C@H](O)[C@H]2O)n1	2	9	11	-21	-3	4
CCOC(=O)c1ccc(NC(=O)C2CCN(S(=O)(=O)c3ccccc3)CC2)cc1	1	11	0	-20	3	17
CN(C)c1ccc(-c2csc(C(O)c3cccc(Cl)c3)n2)cc1 (stereo not drawn)	6	-24	22	42*	19*	-7
Cc1occc1C(=O)NNC(=O)Nc1ccc(Cl)c(Cl)c1	1	7	-11	-10	-4	10
Cc1cc(C)cc(C(=O)NCC(=O)NNC(=O)CSc2ccccc2F)c1	-1	16	-13	-16	-2	11
C=CCNc1nc(N)c([N+](=O)[O-])c(N2CCCCCC2)n1	5	5	-13	-11	-7	16
COc1cccc(/C(C#N)=C/c2c(-c3ccc(Cl)cc3)nc3c(C)cccn23)c1	0	-22	-13	48*	-5	10
CC(=O)Nc1cccc(NC(=O)CSc2ncc(-c3ccc(Cl)cc3)n2Cc2ccco2)c1	8	-19	12	26*	6	1
O=C(NC(=S)NNC(=O)c1cccs1)c1ccccc1	0	-4	1	19	0	-13
Cc1c(C(=O)OCC(=O)N2C(C)CCCC2C)oc2ccccc12 (stereo not drawn)	1	4	6	-12	-6	0
CCOc1ccccc1CN1CCCC(C(=O)Nc2cccc(-n3cccn3)c2)C1 (stereo not drawn)	11	-22	-7	71*	-2	20
CN(C)S(=O)(=O)c1cccc(NC(=O)c2ccc(OC(F)(F)F)cc2)c1	19*	-18	13	18	-5	5
COc1cc2c(cc1Cl)/C(=C\CCN(C)C)c1ccccc1S2	3	-17	-7	66*	-4	24
O=C(NCN1CCOCC1)c1cnccn1	3	-2	7	12	-1	-5
O=C(CN1CCN(S(=O)(=O)c2ccc(Br)cc2)CC1)Nc1ccc(F)cc1	2	-3	-10	1	-3	16
O=C(NNC(=O)c1cc(-c2ccccc2)nc2ccccc12)Nc1cccc(Cl)c1	4	-11	7	25*	-1	10
CC1(Cc2ccc(Cl)s2)C(=O)Nc2c(Cl)ccc(Cl)c21 (stereo not drawn)	0	-20	2	32*	-6	-17
COc1ccc(-n2c(-c3cccc(OC)c3)nc(=S)c3c2CCCC3)cc1	1	-35	-11	60*	-15	9
O=C(C[n+]1ccccc1)N1c2ccccc2Sc2ccccc21	0	-38	-7	100*	-15	-6
CCN(C(=O)CSc1nc2cc(C(=O)OC)ccc2c(=O)n1Cc1ccco1)c1cccc(C)c1	-1	11	26*	1	0	-5
COC(=O)C1=C(N)Oc2cc(C)n(Cc3cccnc3)c(=O)c2C1c1ccccc1OC (stereo not drawn)	0	0	26*	2	-4	-7
SMILES	CHO-K1 Ca ag	M1 PAM	CHO-K1 Ca antag	M1 antag	CHRM1 agonist	CHO-K1 Ca PAM
Cc1ccc2c(c1)C(=O)N1[C@H]3c4ccccc4OC[C@@H]3[C@H](c3ccccc3)[C@]1(C)C(=O)N2	0	-30	-5	65*	-8	10
Cc1ccc(CN(C)C[C@@H]2OCc3cnnn3CCCC(=O)N([C@H](C)CO)C[C@H]2C)cc1	0	6	8	-11	-9	2
COC(=O)c1cc(OC)c(OC)cc1NC(=O)c1ccc(OC)cc1	20*	8	26*	-10	0	-10
Cc1cc(OC2CCCCC2)nc(NCc2ccccc2)n1	0	4	5	-3	-3	-2
CCCCCCN1C(=O)CC(NC(=O)OCC2c3ccccc3-c3ccccc32)C/C=C\C1C(C)C (stereo not drawn)	0	1	-20	-9	-7	15
c1ccc2c(c1)OC(CCCN1CCCCC1)c1ccccc1S2 (stereo not drawn)	2	-24	12	46*	-5	9
COc1cc(C(=O)NC(CCSC)C(=O)OCc2cc([N+](=O)[O-])cc3c2OCOC3)cc(OC)c1OC (stereo not drawn)	4	-8	-6	26*	-2	10
O=C1CCC(C(=O)N2CCc3ccccc3C2)CN1CCCN1CCOCC1 (stereo not drawn)	1	15	-13	-17	-6	31
COC(=O)C1=C(C)N(Cc2ccccc2)C(=NCc2ccccc2)N[C@H]1c1cccc(C(F)(F)F)c1	21*	5	16	7	-3	1
COc1ccc(CCN(C)C(=O)Cn2c(=O)oc3ccccc32)cc1OC	0	16	-9	-9	1	6
O=C(c1cccc(S(=O)(=O)N2CCOCC2)c1)N1CCN(C/C=C/c2ccccc2)CC1	1	-27	4	98*	-8	-16
Cc1ccc(C)c(S(=O)(=O)N2CCN(c3nc(-c4cccnc4)nc4ccccc34)CC2)c1	4	-12	-14	27*	-4	5
CCOc1ncccc1C(=O)OCc1csc(CC(=O)Nc2ccccc2C)n1	1	7	-18	-9	-2	4
COc1cc(NC(=O)CNC(=O)Cn2cnc3sc(C)c(C)c3c2=O)cc(OC)c1OC	0	10	-11	-10	-4	15
O=C(Nc1cccc(F)c1)C1CCN(c2nnnn2-c2ccccc2)CC1	2	2	28*	1	-2	-7
OC[C@@H]1CN(Cc2ccc(F)cc2)C[C@H](n2cnc3c(N4CCCC4)ncnc32)O1	1	10	-5	-18	2	1
NC(=O)c1cccc(-c2csc(C(O)c3ccccc3)n2)c1 (stereo not drawn)	1	0	-1	-4	0	6
c1ccc(-c2ccncn2)cc1	1	4	-5	-8	-3	3
CCCOc1ccc(C(O)(CCC)CCN2CCCCC2)cc1 (stereo not drawn)	1	-23	4	66*	-5	-3
CCOc1ccc(-c2c(C(=O)N/N=C/c3ccc(C)cc3)nnn2-c2nonc2N)cc1	2	18	-12	-15	19*	23
Cc1ccccc1NC(=O)c1cccc(S(=O)(=O)N2CCCCC2)c1	1	1	-14	-8	-1	1
CC1(C)CC(=O)C(C=Nc2ccccc2C(=O)O)=C(O)C1	0	9	0	-5	-6	12
